± gives the uncertainty stated by the source.
Tests used:
[1] = test system: FLX1; experiment: cell viability z-score within plate (CellTiter-Glo), mean of 3 biological replicates; higher = higher viability relative to plate (less growth inhibition); conditions: 2 µM; time (hr): 120
Description: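 FLX1 fibrolamellar carcinoma cells (DNAJB1-PRKACA fusion), 600 cells/well in 384-well plates, treated with a Selleck kinase inhibitor library (L1200) at 2 uM for 5 days (120 hr); viability by CellTiter-Glo. A z-score was computed within each plate and averaged over three biological replicates.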

[2] = test system: FLX1 + dox-induced PRKAR1A G325D; experiment: difference in log2 fold change of viability vs plate median (dox-induced PRKAR1A G325D minus uninduced); higher = compound less effective when PKA is inhibited; conditions: concentration: not stated (2 or 5 uM); 5 days
Description: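 For each plate a log2 fold change vs the plate median was derived, and the values without dox were subtracted from those with dox, averaged over three biological replicates.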

| SMILES | cell viability z-score within plate [1] | difference in log2 fold change of viability [2] |
| --- | --- | --- |
| CC[C@H](Nc1ncnc2[nH]cnc12)c1nc2cccc(F)c2c(=O)n1-c1ccccc1 [Idelalisib (CAL-101, GS-1101)] | 0.166 ± 0.22 | 0.00653 |
| CCCNC(=O)Nc1ccc(Oc2ncnc3cc(OC)c(OC)cc23)cc1Cl | 0.704 ± 0.077 | -0.22 |
| Cc1ccc(-n2nc(C(C)(C)C)cc2NC(=O)Nc2ccc(OCCN3CCOCC3)c3ccccc23)cc1 [Doramapimod (BIRB 796)] | 0.479 ± 0.82 | 0.496 |
| Cn1c(=O)c(F)c(Nc2ccc(I)cc2F)c2c(=O)n(C[C@@H](O)CO)cnc21 | 1.04 ± 0.62 | -1.3 |
| Cc1cc(Nc2ncc(Cl)c(Nc3ccccc3S(=O)(=O)C(C)C)n2)c(OC(C)C)cc1C1CCNCC1 [Ceritinib (LDK378)] | 0.337 ± 0.65 | 0.032 |
| Cc1c(NC(=O)c2ccc(C(C)(C)C)cc2)cccc1-c1cn(C)c(=O)c(Nc2ccc(C(=O)N3CCOCC3)cc2)n1 | 0.367 ± 0.26 | 0.119 |
| Cc1cnc(Nc2ccc(N3CCN(C)CC3)cc2)nc1Nc1cccc(S(=O)(=O)NC(C)(C)C)c1 | 0.0181 ± 0.39 | -0.303 |
| CS(=O)(=O)c1cccc(CNc2nc(Nc3ccc4c(c3)CCC(=O)N4)ncc2C(F)(F)F)c1 | -2.81 ± 1.3 | -0.0481 |
| O=C1NC(=O)/C(=C/c2ccc3c(c2)OC(F)(F)O3)S1 | -0.962 ± 0.62 | -0.0198 |
| C[C@@H](NC(=O)c1ncnc(N)c1Cl)c1ncc(C(=O)Nc2cc(C(F)(F)F)c(Cl)cn2)s1 | 0.647 ± 0.28 | -0.193 |
| CCc1cnn2c(NCc3ccc[n+]([O-])c3)cc(N3CCCC[C@H]3CCO)nc12 | 0.031 ± 0.76 | 0.265 |
| Nc1nccc(Oc2ccc(NC(=O)c3c[nH]cc(-c4ccc(F)cc4)c3=O)cc2F)c1Cl | -0.37 ± 0.32 | -0.00105 |
| Cc1nc(Nc2cnn(C3CCNCC3)c2)nc2c1N(C)C(=O)c1cc3ccccc3cc1N2C | 1.62 ± 0.12 | -0.568 |
| CCOC(=O)c1cnc2ccc(-c3cncc(NS(=O)(=O)c4ccccc4)c3)cn12 | 0.507 ± 0.62 | 0.663 |
| Cc1cc2c(F)c(Oc3ncnn4cc(OC[C@@H](C)OC(=O)[C@H](C)N)c(C)c34)ccc2[nH]1 | 0.531 ± 0.22 | 0.461 |
| COc1cc(CCc2cc(NC(=O)c3ccc(N4CC(C)NC(C)C4)cc3)n[nH]2)cc(OC)c1 (stereo not drawn) | 1.18 ± 0.41 | -0.468 |
| Cc1cnc(NC(=O)Nc2cc(Br)c(C)cc2OC[C@@H]2CNCCO2)cn1 | 0.709 ± 0.31 | 1.29 |

| SMILES | cell viability z-score within plate [1] | difference in log2 fold change of viability [2] |
| --- | --- | --- |
| N#CC(=C(/N)Sc1ccccc1N)/C(C#N)=C(\N)Sc1ccccc1N | -1.01 ± 0.4 | 0.518 |
| COc1c(C)c(C(=O)c2ccc(N)c(C(=O)O)c2)n2ccccc12 | 0.661 ± 0.44 | 0.093 |
| COc1ccc2c(Oc3ccc(NC(=O)c4c(C)n(CC(C)(C)O)n(-c5ccccc5)c4=O)nc3)ccnc2c1 | 0.446 ± 0.46 | 0.00712 |
| COc1ccc(-c2nc(N3CCOCC3)c3sc(CN(C)c4ncc(C(=O)NO)cn4)cc3n2)cn1 | -0.258 ± 0.92 | 0.159 |
| CN1CCN(c2ccc(Nc3cc(-c4cccc(-n5ccc6cc(C7CC7)cc(F)c6c5=O)c4CO)cn(C)c3=O)nc2)CC1 | -0.244 ± 0.38 | -0.059 |
| C#Cc1cccc(Nc2ncnc3cc(OC)c(OCCCCCCC(=O)NO)cc23)c1 | -0.217 ± 0.35 | -0.131 |
| CC[C@@H]1C(=O)N(C)c2cnc(Nc3ccc(C(=O)NC4CCN(C)CC4)cc3OC)nc2N1C1CCCC1 | -1.49 ± 0.57 | 0.0323 |
| CN1CCN(c2nc(C3=C(c4c[nH]c5ccccc45)C(=O)NC3=O)c3ccccc3n2)CC1 [Sotrastaurin] | 0.764 ± 0.47 | -0.157 |
| O=c1cc(-c2cccc3c2Sc2ccccc2S3)oc(N2CCOCC2)c1 | 0.731 ± 0.28 | 0.329 |
| CCc1cccc(CC)c1NC(=O)N1Cc2[nH]nc(NC(=O)c3ccc(N4CCN(C)CC4)cc3)c2C1 | -0.62 ± 0.28 | 0.41 |
| CN1CCN(C2CCN(C(=O)Nc3cc(Oc4ccc(NC(=O)C5(C(=O)Nc6ccc(F)cc6)CC5)c(F)c4)ccn3)CC2)CC1 [Golvatinib (E7050)] | 0.521 ± 0.14 | 0.0894 |
| CCc1ccc(/C=C2/SC(=S)NC2=O)cc1 | 0.872 ± 0.44 | 0.116 |
| CN(C[C@@H]1COCCO1)S(=O)(=O)Nc1ccc2ccc3ncc(-c4cnn(C)c4)cc3c(=O)c2c1 | -0.122 ± 0.42 | -0.247 |
| O=C1Nc2ccccc2/C1=C1/Nc2ccccc2C1=O [Indirubin] | 1.02 ± 0.66 | 0.211 |
| CCCS(=O)(=O)Nc1ccc(F)c(C(=O)c2c[nH]c3ncc(Cl)cc23)c1F | 0.17 ± 0.093 | 0.333 |
| O=c1c(O)c(-c2ccc(O)c(O)c2)oc2cc(O)cc(O)c12 [Quercetin] | 1.1 ± 0.51 | -0.0725 |
| Cc1cnc(Nc2ccc(OCCN3CCCC3)cc2)nc1Nc1cccc(S(=O)(=O)NC(C)(C)C)c1 | -0.235 ± 0.43 | -0.00786 |

From the supplement of paper PMC9925115
